Assay in all cases: universal protein binding microarray (PBM); transcription factors of Arabidopsis thaliana; high values mean tight binding
What all share (conditions): protein: recombinant; tags: GST; chain copies: 2; dsDNA, one strand shown

One assay addresses T1, GST-ANAC092(1-176) (Arabidopsis thaliana, UniProt Q9FKA0 1-176).
T1 sequence: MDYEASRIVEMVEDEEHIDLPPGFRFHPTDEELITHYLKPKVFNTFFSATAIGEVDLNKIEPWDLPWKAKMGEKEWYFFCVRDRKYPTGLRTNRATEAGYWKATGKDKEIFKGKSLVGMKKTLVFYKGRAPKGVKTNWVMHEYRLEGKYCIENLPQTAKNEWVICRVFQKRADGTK
An outline of the steps:
(§1)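 GST-tagged NAC-domain, full-length or DNA-binding-domain proteins were induced in cells, with zinc acetate added for zinc-finger proteins. They were purified on glutathione–Sepharose 4B and quantified by A280 or anti-GST western blot. Each was applied at 200 to 500 nM final, in duplicate, to custom all-10-mer Agilent 4 × 180K arrays made double-stranded by primer extension, with gapped and ungapped 8-mers scored. Binding is the normalised enrichment score (E-score).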

For the next assay, the target named is GST-NTL6(1-168) (Arabidopsis thaliana, UniProt Q9SCK6 1-168). Summed up: as §1
The next assay addresses T2, GST-ANAC019 NAC domain (Arabidopsis thaliana, UniProt Q9C932 14-162).
T2 sequence: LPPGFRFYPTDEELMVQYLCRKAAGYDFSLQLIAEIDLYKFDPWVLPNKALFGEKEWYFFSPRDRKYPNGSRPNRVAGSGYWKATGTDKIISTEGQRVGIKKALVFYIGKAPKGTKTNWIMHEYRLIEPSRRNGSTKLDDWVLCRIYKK
An outline of the steps: as §1

Another assay concerns the target T3, GST-ANAC055(1-171) (Arabidopsis thaliana, UniProt Q9LDY8 1-171).
T3 sequence: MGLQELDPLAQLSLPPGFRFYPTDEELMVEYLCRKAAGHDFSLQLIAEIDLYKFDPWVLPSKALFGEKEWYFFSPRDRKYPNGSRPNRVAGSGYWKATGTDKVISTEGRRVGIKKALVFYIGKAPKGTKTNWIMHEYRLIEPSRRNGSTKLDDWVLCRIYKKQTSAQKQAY
An outline of the steps:
as §1

In a further assay the target is T4, GST-ATAF1 NAC domain (Arabidopsis thaliana, UniProt Q39013 7-158).
T4 sequence: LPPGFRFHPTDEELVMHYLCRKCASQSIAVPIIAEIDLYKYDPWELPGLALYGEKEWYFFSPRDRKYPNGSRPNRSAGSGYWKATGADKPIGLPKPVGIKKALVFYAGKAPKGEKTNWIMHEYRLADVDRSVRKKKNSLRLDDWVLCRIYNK
An outline of the steps:
as §1

For assay [1], the target named is T5, GST-ANAC092(1-285) full length (Arabidopsis thaliana, UniProt Q9FKA0 1-285).
T5 sequence: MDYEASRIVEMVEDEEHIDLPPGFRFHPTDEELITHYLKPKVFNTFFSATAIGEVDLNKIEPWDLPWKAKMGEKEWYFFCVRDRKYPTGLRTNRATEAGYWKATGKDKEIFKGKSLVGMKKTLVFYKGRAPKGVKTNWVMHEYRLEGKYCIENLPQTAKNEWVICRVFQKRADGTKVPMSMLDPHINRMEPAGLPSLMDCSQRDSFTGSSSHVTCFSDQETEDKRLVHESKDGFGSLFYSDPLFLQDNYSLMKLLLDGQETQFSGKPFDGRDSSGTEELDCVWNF
Summed up: as §1

In a further assay the target is T6, GST-NAP(1-166) (Arabidopsis thaliana, UniProt O49255 1-166).
T6 sequence: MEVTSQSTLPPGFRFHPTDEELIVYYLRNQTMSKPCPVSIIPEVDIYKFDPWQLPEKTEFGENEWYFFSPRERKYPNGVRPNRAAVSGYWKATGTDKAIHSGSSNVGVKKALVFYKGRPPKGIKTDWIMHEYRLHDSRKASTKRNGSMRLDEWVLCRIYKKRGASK
Summed up: as §1

The target in a further assay is T7, GST-NST2(1-184) (Arabidopsis thaliana, UniProt Q9M274 1-184).
T7 sequence: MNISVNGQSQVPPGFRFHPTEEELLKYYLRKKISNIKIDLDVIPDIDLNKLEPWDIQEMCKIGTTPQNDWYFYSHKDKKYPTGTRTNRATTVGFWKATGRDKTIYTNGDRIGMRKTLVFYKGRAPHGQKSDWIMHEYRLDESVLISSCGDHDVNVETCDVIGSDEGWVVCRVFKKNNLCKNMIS
Summed up:
as §1

For another assay, the target named is T8, GST-SND1(1-203) (Arabidopsis thaliana, UniProt Q9LPI7 1-203).
T8 sequence: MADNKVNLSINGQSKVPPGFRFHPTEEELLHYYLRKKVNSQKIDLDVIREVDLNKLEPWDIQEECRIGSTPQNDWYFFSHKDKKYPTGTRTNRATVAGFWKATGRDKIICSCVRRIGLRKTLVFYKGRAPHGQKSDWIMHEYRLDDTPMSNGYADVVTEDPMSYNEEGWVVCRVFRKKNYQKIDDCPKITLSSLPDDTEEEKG
An outline of the steps: as §1

The next assay has as its target T9, GST-VND3 NAC domain (Arabidopsis thaliana, UniProt Q9FH59 12-162).
T9 sequence: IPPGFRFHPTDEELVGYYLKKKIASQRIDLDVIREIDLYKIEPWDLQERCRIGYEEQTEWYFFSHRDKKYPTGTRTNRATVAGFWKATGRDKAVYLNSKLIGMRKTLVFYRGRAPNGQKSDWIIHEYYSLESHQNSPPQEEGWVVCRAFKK
An outline of the steps:
as §1

In a further assay the target is T10, GST-VND7 NAC domain (Arabidopsis thaliana, UniProt Q9C8W9 9-158).
T10 sequence: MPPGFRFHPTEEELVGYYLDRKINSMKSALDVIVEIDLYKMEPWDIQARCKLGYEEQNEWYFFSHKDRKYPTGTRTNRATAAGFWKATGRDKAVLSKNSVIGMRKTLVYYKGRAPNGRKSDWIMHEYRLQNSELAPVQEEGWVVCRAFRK
Summed up: as §1

Another assay addresses T11, GST-NTL8 NAC domain (Arabidopsis thaliana, UniProt Q9XIN7 14-156).
T11 sequence: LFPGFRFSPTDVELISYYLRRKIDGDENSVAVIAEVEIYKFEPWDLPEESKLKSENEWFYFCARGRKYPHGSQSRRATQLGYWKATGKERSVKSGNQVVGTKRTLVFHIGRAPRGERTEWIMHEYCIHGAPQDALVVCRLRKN
An outline of the steps: as §1

Chain of GST-NTL6(1-168) (Q9SCK6 1-168): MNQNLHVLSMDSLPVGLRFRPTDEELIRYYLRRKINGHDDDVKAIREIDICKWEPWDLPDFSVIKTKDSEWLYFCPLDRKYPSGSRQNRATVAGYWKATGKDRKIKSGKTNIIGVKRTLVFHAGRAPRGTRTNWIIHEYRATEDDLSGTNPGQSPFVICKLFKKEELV

Consider ATACGAAA, for which the binding signal amounted to 0.393 E-score in the assay with GST-ANAC092(1-176); 0.184 E-score with GST-NTL6(1-168); 0.166 E-score in the assay with GST-ANAC019 NAC domain; 0.202 E-score in the assay with GST-ANAC055(1-171); 0.259 E-score with GST-ATAF1 NAC domain; 0.421 E-score in assay [1]. Also, the binding signal with GST-NAP(1-166) came out at 0.251 E-score; with GST-NST2(1-184), 0.271 E-score; in the assay with GST-SND1(1-203), 0.239 E-score; with GST-VND3 NAC domain, 0.296 E-score; with GST-VND7 NAC domain, 0.205 E-score.

For CAAGTTAC, the binding signal was 0.371 E-score with GST-ANAC092(1-176); 0.256 E-score with GST-NTL6(1-168); 0.163 E-score with GST-ANAC019 NAC domain; 0.178 E-score with GST-ANAC055(1-171); 0.134 E-score with GST-ATAF1 NAC domain; 0.411 E-score in [1]. The binding signal with GST-NAP(1-166) is 0.144 E-score; with GST-NST2(1-184) it was 0.238 E-score; in the assay with GST-NTL8 NAC domain it was 0.167 E-score; in the assay with GST-SND1(1-203) it was 0.323 E-score; with GST-VND3 NAC domain, 0.254 E-score; with GST-VND7 NAC domain, 0.184 E-score.

In the case of ACGTAACC, the binding signal in the assay with GST-ANAC092(1-176) is 0.442 E-score; with GST-NTL6(1-168) it was 0.149 E-score; with GST-ANAC019 NAC domain, 0.389 E-score; with GST-ANAC055(1-171) it was 0.412 E-score; in the assay with GST-ATAF1 NAC domain, 0.389 E-score; in assay [1] it was 0.463 E-score. Besides, the binding signal with GST-NAP(1-166) was determined as 0.43 E-score; with GST-NST2(1-184), 0.338 E-score; in the assay with GST-NTL8 NAC domain, 0.328 E-score; in the assay with GST-SND1(1-203) it was 0.392 E-score; in the assay with GST-VND3 NAC domain, 0.409 E-score; with GST-VND7 NAC domain, 0.414 E-score.

Turning to AACACGCT, the binding signal with GST-ANAC092(1-176) came out at 0.416 E-score; in the assay with GST-NTL6(1-168) it was 0.134 E-score; with GST-ANAC019 NAC domain, 0.185 E-score; with GST-ANAC055(1-171), 0.236 E-score; in the assay with GST-ATAF1 NAC domain it was 0.174 E-score; in assay [1] it was 0.431 E-score. Besides, the binding signal was found to be 0.2 E-score with GST-NAP(1-166); 0.3 E-score with GST-NST2(1-184); 0.227 E-score with GST-SND1(1-203); 0.0943 E-score in the assay with GST-VND3 NAC domain; 0.142 E-score with GST-VND7 NAC domain.

On to TAGCGTAA, for which the binding signal amounted to 0.453 E-score with GST-ANAC092(1-176); 0.123 E-score in the assay with GST-NTL6(1-168); 0.0774 E-score with GST-ANAC019 NAC domain; 0.173 E-score with GST-ANAC055(1-171); 0.281 E-score with GST-ATAF1 NAC domain; 0.454 E-score in assay [1]. Besides, the binding signal in the assay with GST-NAP(1-166) came to 0.221 E-score; with GST-NST2(1-184), 0.412 E-score; with GST-SND1(1-203), 0.492 E-score; with GST-VND3 NAC domain it was 0.297 E-score; with GST-VND7 NAC domain it was 0.347 E-score.

On to TACGCAAA, for which the binding signal with GST-ANAC092(1-176) is 0.469 E-score; with GST-NTL6(1-168), 0.104 E-score; with GST-ANAC019 NAC domain, 0.385 E-score; in the assay with GST-ANAC055(1-171) it was 0.315 E-score; with GST-ATAF1 NAC domain, 0.323 E-score; in assay [1], 0.469 E-score. Further, the binding signal with GST-NAP(1-166) amounted to 0.355 E-score; with GST-NST2(1-184) it was 0.393 E-score; with GST-NTL8 NAC domain, 0.0978 E-score; in the assay with GST-SND1(1-203) it was 0.473 E-score; in the assay with GST-VND3 NAC domain, 0.405 E-score; with GST-VND7 NAC domain, 0.334 E-score.

As to ACACGCTA, the binding signal with GST-ANAC092(1-176) turned out to be 0.484 E-score; with GST-NTL6(1-168) it was 0.0935 E-score; in the assay with GST-ANAC019 NAC domain it was 0.16 E-score; with GST-ANAC055(1-171), 0.193 E-score; with GST-ATAF1 NAC domain it was 0.116 E-score; in assay [1] it was 0.49 E-score. Further, the binding signal with GST-NAP(1-166) is 0.194 E-score; with GST-NST2(1-184) it was 0.4 E-score; in the assay with GST-SND1(1-203) it was 0.438 E-score; in the assay with GST-VND3 NAC domain it was 0.079 E-score; with GST-VND7 NAC domain, 0.104 E-score.
